According to PubChem BioAssay:
The source made the active and inactive calls.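 How the source made its calls: active means fluorescence slope after compound addition differing from the mean of all screened samples at 99.7% confidence, in either direction; inactive means the rest.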

Each compound was assayed against Alpha-2C adrenergic receptor (Homo sapiens) (UniProt P18825) (assay: compounds altering alpha2C-coupled GIRK flux – cell-based, HEK293 alpha2C/GIRK1/2, thallium flux, primary screen (AID 624;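 further: slope of fluorescence ratio to pre-addition baseline per second over 15 to 24 s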)). Details: thallium flux BTC fluorescence, at 10 µM, actives lie on both sides.
Sequence of Alpha-2C adrenergic receptor (Homo sapiens) (P18825 whole entry, looked up): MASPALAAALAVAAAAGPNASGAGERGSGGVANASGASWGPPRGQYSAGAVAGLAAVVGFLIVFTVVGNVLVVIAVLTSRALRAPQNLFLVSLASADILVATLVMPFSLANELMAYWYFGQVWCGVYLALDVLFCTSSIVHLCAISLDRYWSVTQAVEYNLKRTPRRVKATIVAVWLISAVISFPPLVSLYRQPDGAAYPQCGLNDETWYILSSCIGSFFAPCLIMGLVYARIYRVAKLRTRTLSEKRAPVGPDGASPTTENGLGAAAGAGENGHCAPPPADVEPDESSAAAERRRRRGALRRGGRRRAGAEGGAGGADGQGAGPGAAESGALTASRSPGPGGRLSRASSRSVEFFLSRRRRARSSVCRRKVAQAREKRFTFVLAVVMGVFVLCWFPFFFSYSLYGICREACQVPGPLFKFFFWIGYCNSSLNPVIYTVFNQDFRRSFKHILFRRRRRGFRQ

slope, inactive:
CSc1ccc(-c2cc(=O)c3ccccc3o2)cc1 0.00442
Cn1c(C(=O)OC(C(=O)NC2CCCC2)c2cccnc2)cc2sccc21 (stereo unspecified) 0.00446
C=CCSc1nnc(-c2ccc(Cl)cc2Cl)o1 0.00563
COCc1nnc(SCC(=O)NC(C)c2ccccc2)n1-c1ccccc1 (stereo unspecified) 0.00455
Cc1nc2ccc(F)cc2cc1C(=O)NCC1CCCO1 (stereo unspecified) 0.00492
COc1ccc(OCCOC(=O)c2cccc(-n3cnnn3)c2)cc1 0.00521
Cc1occc1-c1nnc(SCC(=O)N2CCOCC2)n1Cc1ccco1 0.00496
COc1ccccc1C(=O)NCC(c1cccnc1)N(C)C (stereo unspecified) 0.00557
O=C1NC(=O)C(CC(=O)N(c2ccccc2)C2(C(=O)NC3CCCC3)CCCCC2)N1 (stereo unspecified) 0.00517
CCOC(=O)N1CCN(C(=O)CN(Cc2ccccc2)S(=O)(=O)c2ccc(OC)c(C)c2)CC1 0.00442
O=C(CSc1nc2ccccc2o1)N1CCN(C(=O)c2ccco2)CC1 0.00634
c1cc2c(cc1C1CCCN1)OCCCO2 (stereo unspecified) 0.00434
COCCNC(=O)C(c1ccc(C)o1)N(C(=O)c1snc(C(N)=O)c1N)c1ccc(C)cc1 (stereo unspecified) 0.00521
O=C(CN1CCN(Cc2ccccc2)CC1)NCC1COc2ccccc2O1 (stereo unspecified) 0.00497
Cc1nc2ccccc2nc1OCC(=O)Nc1cc(C(F)(F)F)ccc1N1CCOCC1 0.00495
O=C(COc1ccc(F)cc1)Nc1ccc(-n2cnnn2)cc1 0.00564
